# Test results taken from PubChem BioAssay AID686979 (National Center for Advancing Translational Sciences (NCATS), 2013).
# Where “and” joins values, the source holds several entries; their conditions need not be identical. Identical values can stand only once. Screen size: about 420,000 compounds; about 50,000 (12%) were called active. Inconclusive results (about 26%) are left out. Calls come from the whole dose curve; as a rule, active = well fitted inhibition curve with a large enough effect; inconclusive = small, poorly fitted or top-dose-only effect; inactive = flat fitted curve, though single readings scatter. What follows is part of a selection rich in actives, with near analogues and random picks from the rest. Where a call stands in place of a potency, no number is given.
# Test: qHTS for Inhibitors of human tyrosyl-DNA phosphodiesterase 1 (TDP1): qHTS in cells in presence of CPT; note: nearly all actives have a fitted effect of over 55% in size
# Conditions: chicken DT40 Tdp1-/-;hTDP1 cells + 20 nM CPT, ATP luminescence, 48 h; series mostly up to 46.2 µM
# How it was run: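 Cell growth measured by CellTiter-Glo luminescence after a minimum 48 h, 37 C compound exposure with 20 nM CPT in Tdp1-knockout DT40 cells stably expressing hTDP1, seeded 400/well; qHTS titration format.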
# Potency is the fitted concentration of half-maximal effect.
row,Structure (SMILES),Potency
1,O=C(Cc1ccc(NC(=O)C2CCCN(C(=O)CCc3ccccc3)C2)cc1)Nc1ccc(C(=O)N2CCOCC2)cc1 (stereo not drawn),23.1 µM (active)
2,COc1cc(OC)cc(C(=O)N[C@H](C(=O)OCC(=O)NC(C)c2ccccc2)C(C)C)c1 (stereo partly drawn),inactive
3,COc1ccc(-c2cc(=O)oc3cc(OC(C)C(=O)NCC4CCC(C(=O)O)CC4)ccc23)cc1 (stereo not drawn),inactive
4,O=[N+]([O-])c1ccc(CN2CC(N3CCC(c4ccccc4)CC3)CS2(=O)=O)cc1 (stereo not drawn),18.4 µM (active)
5,CN(Cc1ccc2nsnc2c1)Cc1nc(Cc2cccc(F)c2)no1,inactive
6,COc1cccc(Cn2c(SCc3ccc(C(=O)N4CCC(C)CC4)cc3)nc3ccncc32)c1,11.6 µM (active)
7,O=C(Nc1ccc2nc(SCC(=O)N3CCc4ccccc43)sc2c1)c1ccccc1F,inactive
8,Cc1ccc(C)c(S(=O)(=O)c2nnn3c2nc(N2CCOCC2)c2sccc23)c1,23.1 µM (active)
9,COc1ccccc1CCCNC(=O)C1CCC(=O)N(CCN2CCOCC2)C1 (stereo not drawn),inactive
10,O=C(COC(=O)CSc1ccccc1)Nc1ccc(F)cc1F,inactive
11,Cc1cc(C)cc(NC(=O)Cn2c(=O)c3ccccc3n3nncc23)c1,inactive
12,CCNC(=O)c1cnn(-c2ccccc2)c1-c1ccccc1,inactive
13,CN(C(=O)COC(=O)c1cc(-c2ccco2)nc2ccccc12)C1CCS(=O)(=O)C1 (stereo not drawn),inactive
14,CCN(CC)CCN(C)C(c1ccnc2ccccc12)c1nnnn1-c1ccc2c(c1)OCCO2 (stereo not drawn),inactive
15,CC(C)CC(=O)c1c[nH]c(C(=O)NCc2ccccc2)c1,inactive
16,O=C(Nc1ccc(S(=O)(=O)Nc2nccs2)cc1)c1cc(-c2ccncc2)nc2ccccc12,inactive
17,COc1cc(C(=O)NCc2ccncc2)cc(Br)c1OCc1ccccc1,18.4 µM (active)
18,CNS(=O)(=O)c1ccc(N2CCCC2=O)c([N+](=O)[O-])c1,inactive
19,Cc1cc(C)nc(SCC(=O)N(C)C)n1,inactive
20,O=[N+]([O-])c1cc(S(=O)(=O)NCCc2ccccn2)ccc1Cl,inactive
21,c1csc(-c2nc(-c3ccncc3)no2)c1,inactive
22,Nc1ccc(C(=O)NCc2ccccc2)cc1,inactive
23,COc1ccc(NC(=O)CS(=O)(=O)c2ccccc2)cc1,inactive
24,COc1cccc(C(=O)Nc2ccc(NC(=O)c3ccco3)cn2)c1,inactive
25,CC1CN(C(=O)N2CCC(C(=O)NCc3cccs3)CC2)c2ccccc2O1 (stereo not drawn),inactive
26,COc1ccc(-c2[nH][nH]c(=O)c2NC(=O)c2ccc([N+](=O)[O-])cc2)cc1,inactive
27,O[C@H]1CN(Cc2cccs2)[C@@H](c2ccc(Cl)cc2)C[C@@H]1n1cc(C2CC2)nn1,inactive

row,Structure (SMILES),Potency
1,O=C(NCCc1nnc2ccc(SCC(=O)N3CCOCC3)nn12)c1ccccc1,inactive
2,Cc1nc2ccccc2nc1N/N=C/c1ccc(O)cc1O,4.61 µM (active)
3,CN1C(=O)[C@H]2[C@@H](C3CC3)N3C(=O)CN(Cc4ccccc4)C(=O)[C@@]3(C)[C@H]2C1=O,inactive
4,Cc1ccc(S(=O)(=O)NC[C@H]2O[C@@H](n3cnc4c(N)ncnc43)[C@H](O)[C@@H]2O)s1,inactive
5,COc1ccc(C(=O)NC2CCN(C(=S)Nc3ccccc3)CC2)cc1,inactive
6,O=C(CSc1nnc(-c2ccncc2)n1-c1ccc(Cl)cc1)Nc1ccc(C(=O)O)cc1,inactive
7,O=C(Oc1cc(OC(=O)c2ccccc2)c2c(c1)OC(c1ccc(OC(=O)c3ccccc3)c(OC(=O)c3ccccc3)c1)[C@@H](OC(=O)c1ccccc1)C2)c1ccccc1 (stereo partly drawn),inactive
8,CCCCN(CC)C(=O)c1c[nH]c2ccc(S(=O)(=O)Nc3cccc(OC)c3)cc2c1=O,inactive
9,COc1ccc(C(=O)O)cc1S(=O)(=O)NCc1cccnc1,inactive
10,CCOc1ccc(NC(=O)c2cn(C3CCCCC3)c(=O)c3c2c2ccccc2n3C)cc1,inactive
11,O=C(Oc1ccc([N+](=O)[O-])cc1)c1ccc2ccccc2n1,inactive
12,COc1ccc(CCNS(=O)(=O)c2cn(C)nc2C)cc1,inactive
13,COc1ccc(CN2CCC(C)(Oc3cccc(F)c3)C2)c2ccccc12 (stereo not drawn),23.1 µM (active)
14,COc1ccc(CCN2C(=O)C3CC=C(C)CC3C2=O)cc1OC (stereo not drawn),inactive
15,CC1(C)CC(N2CCN(C(c3ccccc3)c3ccccc3)CC2)=CC(=[N+]2CCCCC2)C1,0.164 µM (active)
16,CCC(C)(C)n1nnnc1C(c1ccccc1OC)N1CCSCC1 (stereo not drawn),inactive
17,CCCCOC(=O)CSc1ncnc2sc3c(c12)CCC(C)C3 (stereo not drawn),inactive
18,Cc1cccc(N2CC(C(=O)Nc3ccccc3N3CCCC3)CC2=O)c1C (stereo not drawn),inactive
19,Cc1ccc2c(c1)C1CN(C)CCC1N2C(=S)Nc1ccc(OC(F)F)cc1 (stereo not drawn),inactive
20,Cc1ccc(C(=O)O)cc1NC(=O)c1ccc(Cn2nc(C)c(Cl)c2C)o1,inactive
21,CCOC(=O)c1cnc(SCC(=O)NCc2ccco2)nc1N,inactive
22,Cc1ccc(S(=O)(=O)N/N=C\c2cc3c(cc2[N+](=O)[O-])OCO3)cc1,10.3 µM (active)
23,CNC(=O)C(=O)N/N=C/c1ccccn1,inactive
24,CCOC(=O)c1cc(=O)c2ccc(OCc3ccccc3)cc2o1,inactive
25,O=C(c1cc(COc2cccc(C(F)(F)F)c2)on1)N1CCSCC1,inactive
26,Cc1ccc(C(=O)C[n+]2cc(-c3ccccc3)n3c2CCCCC3)cc1,5.62 µM (active) and 1.64 µM (active)
